Screens from PubChem.
GPR151 activ = activators of human GPR151; Q8TDV0; PathHunter beta-arrestin GPR151 cells, luminescence; activation, % at 11.2 µM; hit rate 1% among 650,000; AID 1508602; in the data active means activation above about 4.9%;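 further: 0% = median of compound wells and 100% = cells with positive control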
TEAD-YAP block = TEAD-YAP interaction inhibition; inhibition, % at 9.12 µM; hit rate 1.4% among 640,000; HEK-TIYL cells, TEAD-Gal4/YAP UAS-luciferase luminescence; in the data active means inhibition above about 32%;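 further: 0% = median of test compound wells and 100% = reference inhibitor wells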
MITF inh = inhibitors of human MITF; inhibition, % at 2.6 µM; AlphaScreen MITF homodimerization, bead proximity signal; O75030; hit rate 0.91% among 650,000; in the data active means inhibition above about 50%;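 further: 0% = vehicle wells with protein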
FBW7 act = human FBW7 E3 ligase activation, primary screen | Q969H0 | AlphaScreen FBW7–phospho-cyclin E peptide binding, activator screen | normalized activity (activation), % at 26.1 µM | hit rate 0.13% among 650,000; in the data active means normalized activity above about 1.9%;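 further: purified mutant Fbw7 with reduced substrate affinity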
Target sequence (Q969H0 whole entry, looked up): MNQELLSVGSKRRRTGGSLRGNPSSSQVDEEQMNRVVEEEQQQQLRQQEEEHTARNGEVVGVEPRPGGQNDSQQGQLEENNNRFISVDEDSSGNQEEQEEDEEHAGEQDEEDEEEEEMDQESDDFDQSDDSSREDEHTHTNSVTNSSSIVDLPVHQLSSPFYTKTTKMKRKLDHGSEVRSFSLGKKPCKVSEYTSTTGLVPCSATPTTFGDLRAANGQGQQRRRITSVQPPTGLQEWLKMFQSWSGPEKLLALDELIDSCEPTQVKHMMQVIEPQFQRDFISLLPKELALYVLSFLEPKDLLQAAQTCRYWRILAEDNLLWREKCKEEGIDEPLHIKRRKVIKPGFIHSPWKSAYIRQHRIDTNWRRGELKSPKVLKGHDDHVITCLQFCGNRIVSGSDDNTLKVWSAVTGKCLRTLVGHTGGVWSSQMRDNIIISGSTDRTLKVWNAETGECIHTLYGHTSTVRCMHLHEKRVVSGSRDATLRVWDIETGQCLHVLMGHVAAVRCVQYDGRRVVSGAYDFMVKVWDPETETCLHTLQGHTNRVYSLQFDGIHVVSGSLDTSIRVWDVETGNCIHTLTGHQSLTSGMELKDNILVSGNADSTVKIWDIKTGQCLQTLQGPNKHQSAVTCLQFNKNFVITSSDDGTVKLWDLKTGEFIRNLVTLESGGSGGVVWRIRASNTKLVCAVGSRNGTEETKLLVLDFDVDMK
GPR151 conf act = confirmation of human GPR151 activators; shares compounds with GPR151 activ; GPR151 PathHunter beta-arrestin cells, luminescence, 90 min; % of EA-reagent control over plate median; activation, % at 11.2 µM; 6,700 tested, under 10 active;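 active means mean percent activation across replicates above the confirmation screen cutoff of 4.91%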
GPR119 ag = counter-screen for GPR151 activators: effect on human GPR119 | shares compounds with GPR151 activ | GPR119 PathHunter beta-arrestin cells, luminescence, 90 min; 0 = compound-well median, 100 = enzyme-acceptor control | activation, % at 11.2 µM | hit rate 0.3% among 6,700 | AID 1508611;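 active means mean percent activation in the counterscreen above 29.09%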;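 further: counterscreen on off-target GPR119 to flag nonselective hits from the GPR151 activator screen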
An asterisk follows results filed as active. Compounds with a hit are over-represented: about 3.5% of the library has one in this group of screens.

CCCN(CCC)C(=O)c1sc2nc(C)nc(N3CCCCC3)c2c1C was read as GPR151 activ 5.5*, TEAD-YAP block -3, MITF inh -2, FBW7 act 0, GPR151 conf act 1 and GPR119 ag -2.
Screening CCc1ccc(CN2CCc3nnc(C(C)NC(=O)c4cccnc4)n3CC2)o1 (stereo unspecified) returned GPR151 activ 2, TEAD-YAP block 10, MITF inh 2 and FBW7 act 0.
Screening O=C(CC(NCCO)C(=O)O)Nc1ccccc1 (stereo unspecified) returned GPR151 activ 6.8*, TEAD-YAP block 1, MITF inh -7, FBW7 act 0, GPR151 conf act 1 and GPR119 ag -1.
CC1=C(C(=O)NC2CCCCC2)C2(CCCCC2)OC1=O was read as GPR151 activ 6.2*, TEAD-YAP block -6, MITF inh 3, FBW7 act 0, GPR151 conf act 0 and GPR119 ag -9.
For Cc1cc(C)n(-c2cc(NCCO)nc(C)n2)n1 the results were GPR151 activ 11*, TEAD-YAP block 2, MITF inh -3, FBW7 act 0, GPR151 conf act 0 and GPR119 ag -11.
For c1ccc(C2=NCCCO2)cc1 the results were GPR151 activ 10*, TEAD-YAP block 9, MITF inh -22, FBW7 act 0, GPR151 conf act 1 and GPR119 ag -6.
For Cc1ccc(NC(=O)Cn2cnc3sc(C(=O)Nc4ccc5c(c4)OCO5)c(C)c3c2=O)cc1Cl the results were GPR151 activ -2, TEAD-YAP block -5, MITF inh 7 and FBW7 act 0.
COc1cc(NC(=S)N2CCC(C(N)=O)CC2)cc(OC)c1 was read as GPR151 activ 7.5*, TEAD-YAP block 5, MITF inh -12, FBW7 act 0, GPR151 conf act 0 and GPR119 ag -10.
Screening Cc1cc(C(=O)N/N=C/c2ccc(O)c(O)c2O)c(C)n1-c1ccccc1 returned GPR151 activ 1, TEAD-YAP block 7, MITF inh 39 and FBW7 act -1.
`CCOC(=O)C1(CCc2ccccc2)CCN(C(=O)CSc2ncccn2)CC1` gave GPR151 activ 5.6*, TEAD-YAP block -7, MITF inh 5, FBW7 act 0, GPR151 conf act 1 and GPR119 ag -3.
COc1ccc(OC)c(NC(=O)CCN(C)Cc2ccccc2)c1 was read as GPR151 activ 11*, TEAD-YAP block -6, MITF inh -3, FBW7 act 0, GPR151 conf act 0 and GPR119 ag -8.
COCCCNS(=O)(=O)c1ccc2[nH]c(=O)[nH]c2c1 was read as GPR151 activ 6.0*, TEAD-YAP block -6, MITF inh -3, FBW7 act 0, GPR151 conf act 1 and GPR119 ag 16.
CC(=O)NC(NC(=O)c1ccc(Cl)cc1)C(Cl)Cl (stereo unspecified) was read as GPR151 activ 6.9*, TEAD-YAP block 11, MITF inh 12, FBW7 act 1, GPR151 conf act 0 and GPR119 ag 8.
For CCOc1cc(C2Nc3ccccc3NC3=C2C(=O)CC(c2ccc(OC)cc2)C3)cc(Cl)c1O (stereo unspecified) the results were GPR151 activ 4.9*, TEAD-YAP block -15, MITF inh 1, FBW7 act 0, GPR151 conf act 1 and GPR119 ag 14.
`Clc1ccc(Cl)c(OCCCCN2CCNCC2)c1` gave GPR151 activ 0, TEAD-YAP block 3, MITF inh 5 and FBW7 act 0.
COc1ccc(OCC(=O)N/N=C/c2cc([N+](=O)[O-])ccc2O)cc1 was read as GPR151 activ -1, TEAD-YAP block 19, MITF inh 33 and FBW7 act 0.
For C=C1c2cc(OC)ccc2NC(=O)N1CC the results were GPR151 activ 5.5*, TEAD-YAP block 12, MITF inh -7, FBW7 act 0, GPR151 conf act -1 and GPR119 ag -16.
`Fc1cccc(-c2cnn3c(NCCc4cccnc4)ccnc23)c1` gave GPR151 activ 4, TEAD-YAP block 17, MITF inh 7 and FBW7 act 0.
CCOC(=O)c1sc(NC(=O)C2CC2)nc1C was read as GPR151 activ 13*, TEAD-YAP block 8, MITF inh -5, FBW7 act 0, GPR151 conf act 1 and GPR119 ag 5.
For COC(=O)c1ccccc1NC(=O)CSc1n[nH]c(-c2ccccc2)n1 the results were GPR151 activ 5.0*, TEAD-YAP block 4, MITF inh 11, FBW7 act 1, GPR151 conf act -1 and GPR119 ag -13.
Screening Cc1cc(/C=C2\C(=O)NC(=O)N(C)C2=O)c(C)n1C1CCCCC1 returned GPR151 activ -1, TEAD-YAP block -11, MITF inh -3 and FBW7 act -1.
For COC(=O)c1cnn(C(=O)c2ccc(OC)cc2)c1N the results were GPR151 activ 6.2*, TEAD-YAP block -4, MITF inh 6, FBW7 act 0, GPR151 conf act 0 and GPR119 ag 0.
Cc1ccc(NC(=O)CCNS(=O)(=O)c2ccc3nc(-c4ccccc4)[nH]c3c2)cc1 was read as GPR151 activ 0, TEAD-YAP block 12, MITF inh -3 and FBW7 act 0.
Screening COc1ccc(C2CC(=O)C=C(Nc3cc(C)ccc3O)C2)cc1 (stereo unspecified) returned GPR151 activ -1, TEAD-YAP block 3, MITF inh -4 and FBW7 act 0.
COC(=O)c1cc(CNC(=O)C(C)C)cc(NS(=O)(=O)c2ccccc2Cl)c1 was read as GPR151 activ 5.6*, TEAD-YAP block -9, MITF inh -7, FBW7 act 0, GPR151 conf act 0 and GPR119 ag 17.
For Cc1cc(C)c(C(=O)NCC2CCN(C3CCCC3)CC2)c(C)c1 the results were GPR151 activ -1, TEAD-YAP block 0, MITF inh 18 and FBW7 act 0.
For Cc1cnc(-c2ccc(C(N)=O)cc2)nc1NCCN1CCOCC1 the results were GPR151 activ 5.5*, TEAD-YAP block 6, MITF inh -1, FBW7 act 0, GPR151 conf act -1 and GPR119 ag 4.
For COc1ccc(Nc2c(-c3ccc(C)cc3)c(=O)c2=O)cc1 the results were GPR151 activ 1, TEAD-YAP block -5, MITF inh -8 and FBW7 act 0.
For Cc1ccccc1-n1nc2c(c1NC(=O)c1cccc(Br)c1)CSC2 the results were GPR151 activ 1, TEAD-YAP block 3, MITF inh -16 and FBW7 act 0.
